Screening results (PubChem BioAssay)
Luciferase inh = Photinus pyralis luciferase inhibition; P08659; purified P. pyralis luciferase, luminescence, biochemical; Potency, µM (top dose mostly 115 µM), usual class: inhibitors; 76,000 compounds, 2.5% hits; AID 1347043; note: % is set by controls: 0 for no effect and ±100 for the full control effect; nearly all actives have a fitted effect of over 65% in size
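FLuc 10nM, D-luciferin 10uM, ATP 10uM, Mg acetate 10mM, Tris acetate pH 7.5, Tween/BSA; cpd qHTS; enzyme added last; CCD luminescence.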
NIH3T3 tox = kills NIH 3T3 cells; NIH 3T3 viability, CellTiter-Glo ATP luminescence, 48-72 h; Potency, µM (titrated, usually from 96.7 µM), for inactives: at the top dose activity change, negative = cytotoxicity, actives largely listed as inhibitors; 94,000 compounds, 4.3% hits; AID 1345082; note: % is set by controls: 0 for no effect and ±100 for the full control effect; nearly all actives have a fitted effect of over 55% in size
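Mouse fibroblast NIH 3T3 cells, 400 per well, received compound via pintool and were incubated for 48 or 72 hr prior to CellTiter-Glo ATP luminescence measurement.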
hNpr1 antagonist = antagonists of human natriuretic peptide receptor Npr1. HEK293 hNpr1 GloSensor cGMP, ANP-stimulated luminescence. Potency, µM (highest dose often 46.3 µM), for the others: top-dose activity change, negative = inhibition, hits mostly inhibitors. P16066. 76,000 compounds, 1.6% hits; calls by dose curve; note: % is set by controls: 0 for no effect and ±100 for the full control effect; nearly all actives have a fitted effect of over 60% in size
Target sequence (P16066 whole entry, looked up): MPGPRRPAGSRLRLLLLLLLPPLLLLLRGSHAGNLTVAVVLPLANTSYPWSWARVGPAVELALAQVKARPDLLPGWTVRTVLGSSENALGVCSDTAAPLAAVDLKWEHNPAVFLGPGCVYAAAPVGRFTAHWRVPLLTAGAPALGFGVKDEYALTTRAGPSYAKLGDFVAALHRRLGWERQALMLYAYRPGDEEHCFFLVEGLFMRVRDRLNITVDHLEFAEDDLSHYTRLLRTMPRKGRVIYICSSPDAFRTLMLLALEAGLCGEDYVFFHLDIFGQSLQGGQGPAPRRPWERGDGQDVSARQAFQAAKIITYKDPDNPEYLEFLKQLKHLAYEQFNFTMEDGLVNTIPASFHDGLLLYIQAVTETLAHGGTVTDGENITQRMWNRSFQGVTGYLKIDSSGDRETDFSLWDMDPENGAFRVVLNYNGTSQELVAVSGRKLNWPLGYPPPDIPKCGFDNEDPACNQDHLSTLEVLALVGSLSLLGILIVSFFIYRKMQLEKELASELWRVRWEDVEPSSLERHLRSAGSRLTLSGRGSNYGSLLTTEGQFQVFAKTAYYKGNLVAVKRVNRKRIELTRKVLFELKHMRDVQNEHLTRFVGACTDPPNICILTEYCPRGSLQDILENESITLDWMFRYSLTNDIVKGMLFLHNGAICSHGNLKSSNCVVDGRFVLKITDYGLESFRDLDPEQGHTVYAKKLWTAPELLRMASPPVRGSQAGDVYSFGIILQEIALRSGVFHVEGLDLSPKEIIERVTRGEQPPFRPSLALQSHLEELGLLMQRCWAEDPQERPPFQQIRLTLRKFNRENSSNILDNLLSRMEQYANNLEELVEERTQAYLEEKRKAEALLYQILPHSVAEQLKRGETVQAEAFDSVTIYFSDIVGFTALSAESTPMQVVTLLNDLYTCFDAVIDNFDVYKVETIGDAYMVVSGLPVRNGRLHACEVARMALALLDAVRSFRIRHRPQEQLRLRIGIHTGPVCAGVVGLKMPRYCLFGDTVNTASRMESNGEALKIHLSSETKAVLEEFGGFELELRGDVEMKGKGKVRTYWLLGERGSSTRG
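Compound pre-incubated 30 min at room temperature on GloSensor-loaded HEK293 cells stably carrying hNpr1 and the pGS-40F cGMP biosensor. Stimulation uses hNppA at 0.1 nM final; luminescence is taken at baseline and 20 min post-agonist.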
GPT2 inh = GPT2 alanine aminotransferase inhibition. Potency, µM (top dose mostly 57.7 µM), inactives show at the highest dose activity change, negative = inhibition, actives largely listed as inhibitors. Q8TD30. Recombinant GPT2, coupled pyruvate oxidase/HRP Amplex Red fluorescence. 100,000 compounds, 0.25% hits; note: % is set by controls: 0 for no effect and ±100 for the full control effect; nearly all actives have a fitted effect of over 60% in size
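Recombinant GPT2 (10ng/uL) with 250uM a-KG and 2mM L-alanine, 30 min at room temperature, in HEPES pH 7.5 buffer. Pyruvate detected by pyruvate oxidase/HRP/Amplex Red fluorescence after 30 min in the dark; AOA (50uM) as positive control.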
HEK cytotox = HEK 293 cell cytotoxicity; HEK 293 viability, ATP luminescence (CellTiter-Glo), 48-72 h; Potency, µM (series often up to 115 µM), without a hit: top-dose activity change, negative = cytotoxicity, actives largely listed as inhibitors; 94,000 compounds, 6.6% hits; AID 1345083; note: % is set by controls: 0 for no effect and ±100 for the full control effect; nearly all actives have a fitted effect of over 60% in size
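HEK 293 seeded at 250 cells/well receive compound via pintool. After 48 or 72 hr at 37 degree Celsius, 5% CO2 and 95% humidity, CellTiter-Glo is dispensed and luminescence read following 10 min at room temperature.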
NPR1 antag cnf = hNpr1 antagonism, confirmation assay. shares compounds with hNpr1 antagonist. HEK293 hNpr1 cGMP GloSensor luminescence, ANP-stimulated. Potency, µM (top dose mostly 57.6 µM), for inactives: at the highest dose activity change, negative = inhibition, actives largely listed as inhibitors. 1,400 compounds, 76% hits; calls by dose curve; note: nearly all actives have a fitted effect of over 70% in size
NPR2 antag = antagonizes human Npr2, subtype selectivity check; HEK293 hNpr2 GloSensor cGMP luminescence, CNP-stimulated; Potency, µM (titrated, usually from 57.6 µM), for inactives: at the highest dose activity change, negative = inhibition, actives largely listed as inhibitors; 1,400 compounds, 67% hits; shares compounds with hNpr1 antagonist; calls by dose curve; note: nearly all actives have a fitted effect of over 70% in size
FLuc inh counter = FLuc enzyme inhibition, Npr1 counter-screen; shares compounds with hNpr1 antagonist; purified FLuc enzyme, luminescence, Km substrate; Potency, µM (series often up to 57.6 µM), without a hit: at the highest dose activity change, negative = inhibition, actives largely listed as inhibitors; 1,400 compounds, 0.7% hits; AID 1347047; note: 0% is about no effect
GloSensor ctrl = counter-screen for Npr1 antagonists: GloSensor control cell line. Potency, µM (series often up to 57.6 µM), for the others: at the highest dose activity change, negative = inhibition, most hits filed as inhibitors. shares compounds with hNpr1 antagonist. HEK293 GloSensor cGMP, SNP-stimulated, luminescence. AID 1347051. 1,400 compounds, 69% hits; calls by dose curve; note: % is set by controls: 0 for no effect and ±100 for the full control effect; nearly all actives have a fitted effect of over 70% in size
An asterisk follows results filed as active; i = inactive; ? = inconclusive; · = not tested or not shown; [ ] = remark or other dose. Compounds with a hit are over-represented: about 10% of the library has one in this group of screens. Unless noted, calls come from the whole dose curve; as a rule, active = well fitted curve in the direction sought with a large enough effect; inconclusive = small, poorly fitted or top-dose-only effect, or another doubt; inactive = no such curve, though single readings can be large; an effect the other way counts as inactive or inconclusive. Potency is the fitted concentration of half-maximal effect.

SMILES | Luciferase inh | NIH3T3 tox | hNpr1 antagonist | GPT2 inh | HEK cytotox | NPR1 antag cnf | NPR2 antag | FLuc inh counter | GloSensor ctrl
O=C(N[C@H]1CO[C@H]2[C@@H]1OC[C@@H]2n1nnnc1Oc1ccccc1)c1ccc(C(F)(F)F)cc1 | i | ? | 10µM* | i | ? | 11µM* | 12µM* | -1% | 9.7µM*
CN(C)c1ccc(C(=O)N2CCCN(c3cc(-c4ccc(Cl)cc4)[nH]n3)CC2)cc1 | i | ? | ? | -23% | ? | · | · | · | ·
N#Cc1ccc(CN2CCc3nc(C(=O)NCc4cccc(F)c4)oc3CC2)cc1 | i | ? | ? | 0%[88.5 µM] | ? | 40µM* | ? | 3%[86.2 µM] | 31µM*
CCCCCN(CCC(=O)NCc1ccc2c(c1)OCO2)C(=O)c1cc(C)oc1C | i | 32µM* | 13µM* | ? | ? | ? | ? | 2% | 1%
O=C(c1cc(F)ccc1F)N1CCCC(c2nnnn2-c2ccccc2)C1 (centres undefined) | · | -28% | · | 1% | -20% | · | · | · | ·
Nc1nc2c(ncn2[C@@H]2O[C@H](CO)[C@@H](O)[C@H]2O)c(=O)[nH]1 | · | · | · | i | · | · | · | · | ·
C#CCN(Cc1cc2c(=O)n(C)c(CN3CCN(C)CC3)nc2cc1Cl)c1ccc(C(=O)NCc2cccnc2)cc1 | · | · | · | -5% | · | · | · | · | ·
CN1CC(=O)N(c2ccc(Cl)cc2)Cc2c(NC3CCCCC3)ncnc21 | i | ? | 6% | 2% | ? | · | · | · | ·
COc1ccccc1Nc1ccnc(N2CCN(C(=O)C3CCCC3)CC2)n1 | · | ? | · | i | ? | · | · | · | ·
COc1ccc(C2Cn3nnc(-c4noc(C5CCCCC5)n4)c3CO2)cc1 (centres undefined) | i | i | -1% | -7% | 10% | ? | ? | 1% | -5%
O=C(C[C@@H]1CCNC[C@@H]1Cc1cc(COc2ccccc2)on1)NCc1ccc(F)cc1 | i | ? | -14% | i | ? | · | · | · | ·
COc1ccc(S(=O)(=O)NC[C@H]2Cn3c(-c4ccc(Cl)cc4)cnc3CO2)cc1 | i | 79µM* | ? | 3%[88.5 µM] | 89µM* | ? | ? | -20%[86.2 µM] | -16%[86.2 µM]
COc1cccc(C(=O)N2CCc3onc(-c4cccc(F)c4)c3C2)c1OC | i | ? | 10µM* | -14%[11.5 µM] | 20µM* | 22µM* | 22µM* | 0% | 19µM*
Cc1ccc(CN2CC(Oc3ccc(-c4noc(-c5cccnc5)n4)cc3)C2)o1 | i | ? | 13µM* | i | ? | 19µM* | 24µM* | ? | 22µM*
CCOCCNC(=O)c1ccc(-c2ccc(OC)nn2)cc1 | · | ? | · | · | -15%[172 µM] | · | · | · | ·
C#CCN(C)Cc1nc(C2(O)CCN(CCC(C)C)CC2)cs1 | i | ? | -2%[70.6 µM] | i | -29%[172 µM] | · | · | · | ·
O=C1COc2ccc(Nc3ccc(Cl)cc3)nc2CN1Cc1nc2ccccc2s1 | i | 40µM* | ? | -13%[88.5 µM] | 32µM* | ? | ? | -3%[86.2 µM] | ?
Cc1cc(-c2cc3c(cn2)N(C)CCN(C)C3)ccn1 | i | ? | 1%[70.6 µM] | 1%[88.5 µM] | ? | · | · | · | ·
O=C(NC1CCCCCCC1)c1nnn2c1COC(c1ccc(F)cc1)C2 (centres undefined) | i | ? | ? | i | ? | ? | ? | -1% | ?
O=C(NCc1ccc(N2CCCC2)cc1)C1CCCN(c2cnn(Cc3ccccc3)c(=O)c2)C1 (centres undefined) | i | ? | ? | -28% | ? | ? | ? | -2% | ?
COc1ccc(N2CC3CCC(C2)N3Cc2ccc(NC(C)=O)cc2)cc1 | · | 1% | · | ? | -1% | · | · | · | ·
Cn1cc(CC(=O)N2CCCc3ncc(C(=O)Nc4cccc(Cl)c4)cc32)c2ccccc21 | i | ? | -24% | 2% | ? | -30% | -28% | -1% | -23%
CC(C)CNC(=O)c1ccc2nnc(-c3cccc(C(F)(F)F)c3)n2c1 | · | ? | · | i | ? | · | · | · | ·
Cc1ccc(C2Cn3nnc(-c4nc(C5CCCCC5)no4)c3CO2)c(C)c1 (centres undefined) | i | -30% | ? | -13% | ? | 14µM* | 14µM* | -1% | 1%
CCN(CC)C(=O)c1csc(N2CCN(c3cccc(Cl)c3)CC2)n1 | i | ? | 16µM* | 0% | ? | 24µM* | 22µM* | 5% | 22µM*
SMILES | Luciferase inh | NIH3T3 tox | hNpr1 antagonist | GPT2 inh | HEK cytotox | NPR1 antag cnf | NPR2 antag | FLuc inh counter | GloSensor ctrl
COc1cc(OC)cc(C(=O)Nc2ccc3c(c2)CN(Cc2ccc4c(c2)OCO4)C(=O)C(C)O3)c1 (centres undefined) | i | ? | -12% | -16% | ? | · | · | · | ·
CN1CCN(C(=O)c2nc3sccn3c2-c2ccc(C(F)(F)F)cc2)CC1 | · | -10% | · | 4% | -14% | · | · | · | ·
COc1ccc(CN2C(=O)CO[C@H](c3ccc(NC(=O)c4ccc(OC)cc4)cc3)[C@H]2CO)cc1 | ? | ? | 8% | 1% | ? | · | · | · | ·
COC1CCN(C(=O)C(C)(C)Oc2nn(CCOc3ccccc3)c3ccccc23)CC1 | i | ? | ? | i | 89µM* | ? | 25µM* | -4%[86.2 µM] | -1%[86.2 µM]
COc1ccc(NC(=O)c2ccc3c(c2)NC(C)(CNc2ccccc2)CO3)cn1 (centres undefined) | i | ? | 35µM* | -5%[88.5 µM] | 45µM* | 40µM* | ? | -27%[86.2 µM] | ?
COCc1ncc(CN2CCC(c3[nH]ncc3-c3ccccc3C)CC2)cn1 | i | 1% | 6% | i[11.5 µM] | i | · | · | · | ·
Cc1ccc(NC(=O)Cn2c(-c3ccccc3)nc(C)cc2=O)cc1 | i | ? | -18% | i | ? | · | · | · | ·
Cc1ccsc1C(=O)NCCn1c(C)cnc1C1CCC1 | i | i | -15% | 4% | 6% | · | · | · | ·
COc1ccccc1-c1cccc(CN2CCC(NC(=O)C3CCCC3)CC2)c1 | · | ? | · | 4% | ? | · | · | · | ·
COc1ccc(C(=O)Nc2ccc(-c3noc([C@@H]4CCCN4Cc4ccc(C(F)(F)F)cc4)n3)cn2)cc1 | i | ? | 11µM* | 2% | ? | 11µM* | 14µM* | -6% | 9.7µM*
